Data reported in article PMC4336329 (PLoS ONE, 2015).
About 14,000 (4.5%) of roughly 310,000 compounds showed an effect of 50% or more. Effects have a minus sign here. The sample holds strong results, similar compounds and a random draw of the others, so the mix is not that of the screen.

Each molecule was assayed against human ether-à-go-go-related gene (hERG) potassium channel (human, UniProt Q12809) (assay: primary screen, population patch clamp on CHO cells stably expressing hERG; higher = less effect of the substance).
human ether-à-go-go-related gene (hERG) potassium channel, sequence (Q12809 whole entry, looked up): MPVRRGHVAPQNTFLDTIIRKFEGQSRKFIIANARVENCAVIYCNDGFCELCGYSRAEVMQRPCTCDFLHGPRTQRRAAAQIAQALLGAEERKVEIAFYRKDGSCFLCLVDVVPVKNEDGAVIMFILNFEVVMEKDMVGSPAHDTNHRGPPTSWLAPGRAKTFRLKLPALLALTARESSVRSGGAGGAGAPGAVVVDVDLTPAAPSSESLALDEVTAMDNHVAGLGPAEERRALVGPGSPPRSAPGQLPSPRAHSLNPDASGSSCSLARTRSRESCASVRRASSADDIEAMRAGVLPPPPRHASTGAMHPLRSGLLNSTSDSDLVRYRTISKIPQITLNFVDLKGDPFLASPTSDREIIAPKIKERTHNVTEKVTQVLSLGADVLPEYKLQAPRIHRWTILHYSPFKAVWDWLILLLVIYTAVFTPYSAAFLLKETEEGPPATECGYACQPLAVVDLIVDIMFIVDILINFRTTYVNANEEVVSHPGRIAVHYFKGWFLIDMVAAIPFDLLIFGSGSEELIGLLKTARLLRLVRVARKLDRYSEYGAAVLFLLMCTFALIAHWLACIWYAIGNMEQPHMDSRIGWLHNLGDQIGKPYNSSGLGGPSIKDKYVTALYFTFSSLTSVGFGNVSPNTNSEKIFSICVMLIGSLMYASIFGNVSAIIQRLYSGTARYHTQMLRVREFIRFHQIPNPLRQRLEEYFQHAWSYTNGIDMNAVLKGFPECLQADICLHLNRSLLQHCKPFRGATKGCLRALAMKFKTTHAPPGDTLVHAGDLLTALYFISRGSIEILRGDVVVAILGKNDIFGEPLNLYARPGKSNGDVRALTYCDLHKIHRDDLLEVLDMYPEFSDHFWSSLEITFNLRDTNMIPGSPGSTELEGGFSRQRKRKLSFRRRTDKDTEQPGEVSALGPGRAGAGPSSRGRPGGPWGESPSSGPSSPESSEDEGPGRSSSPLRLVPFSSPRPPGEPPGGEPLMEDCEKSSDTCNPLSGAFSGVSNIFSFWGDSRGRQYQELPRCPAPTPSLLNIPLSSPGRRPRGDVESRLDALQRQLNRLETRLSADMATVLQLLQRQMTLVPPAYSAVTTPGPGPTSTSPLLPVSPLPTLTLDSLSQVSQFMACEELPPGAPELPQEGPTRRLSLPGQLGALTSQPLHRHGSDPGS
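Further: peak tail current of the secondary pulse compared with the same well before compound.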

Row | SMILES | hERG current change (%, negative = inhibition) at 10uM [%]
1 | O=C(O)CSc1ncnc2sc(-c3ccccc3)cc12 | 23.6
2 | CC(=O)c1ccc(N2CCN(C(=O)Cc3cccs3)CC2)cc1 | -33.3
3 | Cc1ccccc1Cn1c2ccccc2c2cnn(CC(=O)NCCCN3CCOCC3)c(=O)c21 | -18.6
4 | Cc1ccc(CN2CCN(Cc3c(C)nn(-c4ccc(F)cc4)c3C)CC2CCO)o1 (centres unmarked) | -34.6
5 | CCOC(=O)N1CCN(Cc2nc3cc(NC(=O)c4cccs4)ccc3n2CC)CC1 | -55.3
6 | O=C(CCCCn1c(=O)c2ccccc2n(Cc2ccccc2)c1=O)NC1CCN(Cc2ccccc2)CC1 | -67.9
7 | CC(C)(C)OC(=O)N1CC(O)CC1C(=O)OCC(=O)c1ccc(Cl)cc1 (centres unmarked) | -16.4
8 | COc1cccc(CN2CCC(n3nccc3NC(=O)CCOc3ccccc3)CC2)c1 | -62
9 | CCN(CC)c1ccc(NC(=O)CCNS(=O)(=O)c2ccc3c(c2)CCC(=O)N3)c(C)c1 | 5.77
10 | CN(CC(=O)Nc1ccccc1Br)C(=O)c1cc2c(s1)CCCCC2 | -1.74
11 | CC(OC(=O)c1ccc(Cl)c(S(=O)(=O)N2CCOCC2)c1)C(=O)NC1CCCCC1C (centres unmarked) | -35.9
12 | CCOc1ccc(NC(=O)CCC(=O)OC)cc1 | -1.95
13 | COc1ccc(C(=O)NC(=S)NNC(=O)COc2ccccc2)cc1 | -2.47
14 | Cc1ccccc1OCCNC(=O)CSc1ccc(C(F)(F)F)cc1[N+](=O)[O-] | 10.6
15 | COc1cc(/C=N/NS(=O)(=O)c2ccc(C)c([N+](=O)[O-])c2)cc([N+](=O)[O-])c1O | 18.1
16 | CC(O)CNCCCOc1ccccc1OCc1ccccc1.O=C(O)C(=O)O (centres unmarked) | -36.7
17 | O=C(NCc1cccnc1)c1ccc(Br)s1 | -16.9
18 | COc1ccccc1-c1nnc(SCc2nc3ccccc3s2)n1C | -17
19 | CN(Cc1cccs1)c1nc(-c2cccnc2)nc2ccccc12 | -53.5
20 | Cc1ccc(C)c(NC(=O)c2nnn(Cc3ccccc3)c2N)c1 | -6.11
21 | Cc1ccc(Cn2c(=O)c3ccccc3n3c(CCC(=O)O)nnc23)cc1 | 10.9
22 | CCOC(=O)N1CCN(C(=O)c2ccc(OC)cc2)CC1 | 19.8

Row | SMILES | hERG current change (%, negative = inhibition) at 10uM [%]
23 | COC(=O)C(Cc1ccccc1)NC(=O)c1ccc(C)cc1 (centres unmarked) | 5.08
24 | CC(C)(C)OC(=O)N1CC(O)CC1C(=O)OCC(=O)c1ccccc1 (centres unmarked) | 5.86
25 | c1ccc(-c2nnc3sc(Cc4cccs4)nn23)cc1 | -30.8
26 | CN(C)/C=C(/C(=O)c1ccc(Cl)c(Cl)c1)c1nnnn1-c1ccccc1 | 9.85
27 | COc1ccc(C(=O)Nc2cccc(C(=O)NCc3ccccc3)c2)cc1 | 4.28
28 | CCN1CCN(c2ccc(S(=O)(=O)N3CCOCC3)cc2NC(=O)CC(C)C)CC1 | 0.99
29 | Cc1ccc(C)c(C(=O)CN2C(=O)NC3(CCC(C)CC3)C2=O)c1 (centres unmarked) | -18.3
30 | CCn1c(SCC(=O)N2CCCCCC2)nc2ccccc2c1=O | -10.4
31 | O=C(c1ccco1)c1cn(CC(=O)N2CCCCC2)c2ccccc12 | -6.34
32 | CCn1c2c(c3cc(OCC(C)C)ccc31)CCCC2=O | 6.13
33 | CC(=O)c1ccc(S(=O)(=O)N2CCN(c3nc(-c4cccnc4)nc4ccccc34)CC2)cc1 | -40.4
34 | CCOc1cc(CNCCCN2CCOCC2)cc(Br)c1OCc1ccccc1Cl.Cl | -64.9
35 | CC(=O)Nc1cc(C(=O)NCCN2CCN(Cc3ccccc3)CC2)ccc1Sc1ccc(C)cc1 | -63.6
36 | C=CCOc1ccccc1CN1CCC(C(=O)Nc2cccc(-c3ccn[nH]3)c2)CC1 | -33.9
37 | CN1CCN(c2ccccc2NC(=O)c2ccc(-c3ccccc3[N+](=O)[O-])o2)CC1 | -67.9
38 | CCN(CC)CCCNC(=O)c1cn(C)c2ccc(S(=O)(=O)N(C)C)cc2c1=O | 3.07
39 | CSc1ccccc1NC(=O)Nc1ccc(Cl)cc1 | -1.3
40 | C/C(CC(=O)Nc1ccc(N(C)C)cc1)=N\NC(=O)c1ccccn1 | 7.77
41 | Cc1ccc(C(=O)c2cc(C)sc2NC(=O)CN2CCN(C(=O)c3ccco3)CC2)cc1 | -11.7
42 | COc1ccc(NC(=O)CSc2nc3ccccc3nc2N2CCCC2)c(OC)c1 | 24.1
43 | CCOC(=O)C1CCCN(C(=O)c2cn(CC(C)C)c(=O)c3cc(OC)c(OC)cc23)C1 (centres unmarked) | 5.47
44 | COc1ccc(-c2cc(C(F)(F)F)nc(SCC(=O)NCc3cccs3)n2)cc1OC | -3.84

Row | SMILES | hERG current change (%, negative = inhibition) at 10uM [%]
45 | CNC(=S)N1CCN(c2nc(-c3ccc(Cl)cc3)cs2)CC1 | 14.7
46 | Cc1occc1-c1nnc(SCC(=O)Nc2ccccc2)n1C | 9.72
47 | Cc1cccc2cc3ccccc3nc12 | 4.66
48 | C=CCc1cc(Cl)ccc1OCCn1ccnc1.O=C(O)C(=O)O | -10.1
49 | CC1(c2ccccc2)NC(=O)N(CC(=O)Nc2nc(-c3ccccn3)cs2)C1=O (centres unmarked) | 0.219
50 | CS(=O)(=O)NNC(=O)Cn1nnc(-c2ccc(OCc3ccccc3Cl)cc2)n1 | 18
51 | Fc1cnc(N2CCOCC2)nc1N1CCc2ccccc21 | -19.5
52 | COc1ccccc1-c1noc(Cn2cc(S(=O)(=O)N3CCCC3)ccc2=O)n1 | -3.72
53 | O=C(c1cccc(Cl)c1)N1CCN(Cc2ccc3c(c2)OCO3)CC1 | -16.6
54 | CCOC(=O)C(=O)NN=C(c1ccccc1)c1ccccc1 | 9.79
55 | O=C(N=Nc1c(O)[nH]c2ccccc12)c1ccc(CN2CCOCC2)cc1 | 22.9
56 | CC(NC(=O)c1ccc(S(=O)(=O)N(C)C)cc1)c1ccccc1 (centres unmarked) | 0.971
57 | CSc1ccc(-c2sc(Nc3ccccc3)n[n+]2-c2ccccc2)cc1.[Cl-] | -46.2
58 | COc1cc2c(C(=O)N3CCN(c4cccc(Cl)c4)CC3)cn(CC(C)C)c(=O)c2cc1OC | -63.6
59 | C=CCn1c(COc2ccc(F)cc2)nnc1SCC(=O)N1CC(=O)Nc2ccccc21 | -33
60 | CC(NC(=O)/C(=C\c1cccc([N+](=O)[O-])c1)NC(=O)c1ccco1)C(=O)O (centres unmarked) | 39.2
61 | CC(C)OC(=O)c1c(N)n(Cc2ccco2)c2nc3ccccc3nc12 | -31.4
62 | CN(C)C1(CNC(=O)c2ccc(NS(=O)(=O)c3ccc(Cl)c(Cl)c3)cc2)CCCCC1 | -74.1
63 | Cc1sc2nc(C3CC3)nc(N3CCN(C(=O)c4ccc(Cl)cc4)CC3)c2c1C.Cl | -57.1
64 | Cc1ccc(OCCC(=O)Nc2ccc(F)c(F)c2)cc1 | -5.62
65 | O=C(C1CCCN1S(=O)(=O)c1cccc2cccnc12)N1CCc2ccccc2C1 (centres unmarked) | -57.5
66 | COc1cc(NC(=O)CN(c2cc(C)cc(C)c2)S(=O)(=O)c2c(C)[nH]c(=O)[nH]c2=O)cc(OC)c1 | -27.8

Row | SMILES | hERG current change (%, negative = inhibition) at 10uM [%]
67 | CCOC(=O)N1CCN(C(=O)/C(=C/c2ccc(OC)c(OC)c2)NC(=O)c2ccccc2)CC1 | -34.5
68 | Fc1ccccc1C1c2cccn2CCN1C(=S)Nc1cccc(Br)c1 (centres unmarked) | 12.9
69 | CN(Cc1ccccc1)C(=O)c1ccc(NC(=O)Cc2cccc(NC(=O)C3CCN(C(=O)C4CCCCC4)CC3)c2)cc1 | 8.47
70 | CCCOc1ccc(C2c3c(oc4ccccc4c3=O)C(=O)N2CCCN2CCOCC2)cc1 (centres unmarked) | -6.76
71 | COc1ccc(CNC(=O)CN(Cc2ccccc2)S(=O)(=O)c2ccc(Cl)cc2)cc1 | -61.7
72 | CCOc1ccc(/C=N/NC2=NCCCCC2)cc1 | -69.3
73 | O=C(COC(=O)C1=NNC(=O)CC1)NCCc1ccccc1 | 17.4
74 | O=C(C1CCCN(Cc2ccc([N+](=O)[O-])cc2)C1)N1CCCCC1.O=C(O)C(=O)O (centres unmarked) | -28.4
75 | CCCCNC(=O)Cn1cnc2sc(C)c(S(=O)(=O)N3CCN(c4ccccc4OC)CC3)c2c1=O | 11.4
76 | COc1ccsc1C(=O)N1CCN(Cc2ccc3c(c2)OCO3)CC1 | -16.5
77 | c1ccc(Cc2nnc(N3CCCCC3)c3ccccc23)cc1 | -26.7
78 | Cl.NC(N)=NC(N)=Nc1ccc(SC(F)(F)F)cc1 | -21.3
79 | Nc1cc2c(cc1[N+](=O)[O-])OCCO2 | 5.64
80 | Cl.OCCNc1nc(Nc2ccc(Cl)c(Cl)c2)nc2ccccc12 | 14.5
81 | Cc1ccc(NC(=O)CN2CCc3ccccc3C2)cc1 | -30.3
82 | O=C(OCc1ccc([N+](=O)[O-])cc1)c1cc([N+](=O)[O-])ccc1N1CCOCC1 | -76.1
83 | Cc1cccc(C)c1NC(=O)CNC(=O)CN1C(=O)NC2(CCc3ccccc32)C1=O (centres unmarked) | 1.69
84 | O=C(COc1ccccc1Cl)NCCNC(=O)c1cccnc1 | -3.71
85 | Cl.O=C(NCCCn1ccnc1)c1ccc(S(=O)(=O)N2CCOCC2)cc1 | 8.09
86 | CCC(C)NC(=O)C1CCN(S(=O)(=O)c2ccc(-n3cnnn3)cc2)CC1 (centres unmarked) | 3.26
